Apoferritin bind: qHTS Assay for Identification of Novel General Anesthetics. Ferritin light chain (Equus caballus), P02791. apoferritin/1-aminoanthracene competitive binding, fluorescence. Potency, µM (titrated, usually from 77.5 µM), without a hit: at the highest dose activity change, negative = displacement, usual class: inhibitors. 0.074% of 350,000 active; note: % is set by controls: 0 for no effect and ±100 for the full control effect; nearly all actives have a fitted effect of over 20% in size
Target sequence (P02791 2-175 limits assumed): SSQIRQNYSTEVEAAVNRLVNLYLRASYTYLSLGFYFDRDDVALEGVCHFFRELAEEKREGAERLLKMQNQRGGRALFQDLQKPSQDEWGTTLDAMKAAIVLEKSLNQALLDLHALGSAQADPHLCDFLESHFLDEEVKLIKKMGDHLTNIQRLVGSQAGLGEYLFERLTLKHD
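Read-out: endpoint 1-AMA fluorescence, excitation 380 nm and emission 535 nm, after compounds sit 10 min at room temperature with 10 uM horse-spleen apoferritin in 50% saturated 1-AMA/PBS. Values come from four-parameter Hill fits.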
GoLoco inh red: qHTS Assay for Inhibitors of RGS12 GoLoco Motif Activity (Red Fluorophore) | Guanine nucleotide-binding protein G(i) subunit alpha-1 (Homo sapiens), P63096 | Gai1:RGS12 GoLoco peptide FP, rhodamine, 10 min | Potency, µM (highest dose often 61.6 µM), for the others: at the top dose activity, negative = inhibition, usual class: inhibitors | 0.44% of 230,000 active | AID 880, 2007; active = well fitted inhibition curve with a large enough effect, not every such curve was filed as active; inactive = no such curve, though single readings can be large or run the other way; note: % is set by controls: 0 for no effect and ±100 for the full control effect; nearly all actives have a fitted effect of over 30% in size
Target sequence (P63096 whole entry, looked up): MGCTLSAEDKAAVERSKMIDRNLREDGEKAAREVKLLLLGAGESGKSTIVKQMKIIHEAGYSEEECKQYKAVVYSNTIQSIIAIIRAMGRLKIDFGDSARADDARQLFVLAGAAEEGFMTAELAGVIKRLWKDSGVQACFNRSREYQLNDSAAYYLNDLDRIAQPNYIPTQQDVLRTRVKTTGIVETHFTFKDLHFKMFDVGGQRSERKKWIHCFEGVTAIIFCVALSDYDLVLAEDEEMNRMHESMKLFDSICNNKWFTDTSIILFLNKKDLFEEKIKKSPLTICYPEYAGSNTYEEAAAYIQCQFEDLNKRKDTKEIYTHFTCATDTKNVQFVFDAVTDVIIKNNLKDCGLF
BRCA1 expr up: qHTS Assay to Identify Small Molecule Activators of BRCA1 Expression; Potency, µM (series often up to 46.1 µM), without a hit: top-dose activation, actives largely listed as activators; 1.1% of 380,000 active; MCF7-BRCA1-FFLuc reporter, luminescence, 48 h; response scale: scaled: vehicle 0%, 10 µM genistein 100%; note: nearly all actives have a fitted effect of over 80% in size
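Reporter cells (MCF7, BRCA1 promoter-firefly luciferase) received library compounds across a concentration series for 48 h. End-point luminescence was measured and concentration-effect curves derived after normalization.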
ERG Ets-DNA blk: qHTS for Small Molecule Inhibitors of the ERG Ets/DNA interaction. Transcriptional regulator ERG (Homo sapiens), P11308. fluorescence polarization, His-ERG Ets domain / labelled DNA. Potency, µM (highest dose often 76.9 µM), for inactives: at the highest dose FP activity, negative = inhibition, usual class: inhibitors. 0.028% of 370,000 active; active = well fitted inhibition curve with a large enough effect in the polarisation, with a control signal flat; inconclusive = small, poorly fitted or top-dose-only effect, or effect the other way, or a change in a side signal; inactive = no such curve, though single readings can be large or run the other way; the % refers to the polarisation;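 note: polarization taken with two DNA probes labelled with fluorescein and Texas red; % of control where 0% means no effect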
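His-tagged ERG Ets domain (1 uM in the protein solution; 300mM KCl, 50mM Tris-HCl, 1mM EDTA, 1mM DTT, pH 7.5) received compound, then a probe mix of 5 nM fluorescein-DNA and 100nM Texas-615-DNA. Fluorescence polarization was read for both dyes.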
Starred values were filed as active, the others as inactive; ? = inconclusive; nt = not tested or not shown; ! = not confirmed by another sample; [ ] = dose if it differs, or a comment. A selection: hits, their analogues and other compounds. The true share with any hit is near 1.2%. Unless noted, calls come from the whole dose curve; as a rule, active = well fitted curve in the direction sought with a large enough effect; inconclusive = small, poorly fitted or top-dose-only effect, or another doubt; inactive = no such curve, though single readings can be large; an effect the other way counts as inactive or inconclusive. Potency is the fitted concentration of half-maximal effect.

SMILES | Apoferritin bind | GoLoco inh red | BRCA1 expr up | ERG Ets-DNA blk
CCN(CC)C(=S)SCC(=O)c1ccccc1 | ? | -4% | 7.9µM* | -7%
C1=Cc2ccccc2/C1=C\c1cccc(/C=C2\C=Cc3ccccc32)c1 | nt | nt | 12% | nt
O=C(O)c1ccc(/C=N\Nc2ccccn2)cc1 | nt | nt | 2.5µM* | -2%
CCc1ccc(NC(=O)C(=S)NC2CCCCC2)cc1 | -3% | 2% | 2µM* | 7%
CC(C)(C)S(=O)(=O)c1cnc(-c2ccc(Cl)cc2)nc1N | -3% | -6% | 2.8µM* | 4%
Cc1cccc(/C=C\c2ccccc2)n1 | nt | 7% | nt | nt
CON(C)C(=O)/C=C/c1ccc([B-](F)(F)F)cc1 | nt | nt | 14µM* | -1%
CCCN1CNc2c(c(=O)[nH]c(=S)n2CCc2ccccc2OC)C1 | nt | nt | -12% | nt
O=C(O)[C@H]1O[C@@H](Oc2ccc3ccc(=O)oc3c2)[C@H](O)[C@@H](O)[C@@H]1O | 0% | nt | nt | nt
COc1cccc(NC(=O)/C=C/c2ccccc2[N+](=O)[O-])c1 | -13% | 1% | 3.2µM* | 1%
O=C(Nc1cc(F)ccc1F)N1CCC(CN2CCCC2)CC1 | 4% | nt | nt | 0%
Cc1ccc(S(=O)(=O)N2CCN(c3nc(-c4cncs4)nc4ccccc34)CC2)cc1 | nt | nt | 0% | nt
O=C(C[n+]1csc2ccccc21)c1ccc(I)cc1 | nt | nt | -20% | nt
Cc1ccc(NC(=O)N2CCC(c3ccccc3)C2)cc1C (stereo not given) | ? | -3% | 2.8µM* | 19%
COC(=O)c1cc(-c2ccc(C)cc2)c2c(=O)n(C)c(=O)n(C)c2n1 | -6% | nt | nt | 5%
Cc1nc2ccc(NC(=O)N3CCCCC3)cc2s1 | -7% | -9% | 11µM* | 10%
CN(C)CCCO[C@H]1C([C@H](O)CO)O[C@@H]2OC(C)(C)O[C@@H]21 (stereo not given in full) | nt | 11% | nt | nt
Cc1ccc(Cl)cc1N1CCN(c2cccc[n+]2C)CC1 | -12% | -62% | -40% | 9%
Cc1ccc2oc(-c3ccc(C)c(NC(=O)COc4ccc(Cl)cc4C)c3)nc2c1 | nt | nt | 12% | nt
Cc1ccc(SCc2cn3cccnc3n2)cc1 | -20% | 3% | 11µM* | -1%
Cc1csc(SCC(=O)Nc2nccs2)n1 | nt | nt | -5% | -5%
CN(C)c1ccc(/C=C/c2nnnn2-c2ccccc2)cc1 | 63% | -10% | 4µM* | 0%
O=C(Nc1ccc2c(c1)OCCO2)NC12CC3CC(CC(C3)C1)C2 | ? | -9% | 3.5µM* | 0%
Cc1ccc(Oc2ccc(Oc3ccc(C)cc3)nn2)cc1 | -9% | 16% | 43% | -3%
COc1ccc(NS(=O)(=O)c2cc(NC(=O)c3ccco3)ccc2N2CCCCC2)cc1 | -12% | 8.9µM* | -66% | 1%
SMILES | Apoferritin bind | GoLoco inh red | BRCA1 expr up | ERG Ets-DNA blk
COn1c(-c2ccc(Cl)cc2)nc2ncccc21 | 3% | nt | 7.1µM* | -1%
O=C(CCl)c1ccc2c(c1)CCCC2 | nt | nt | -12% | nt
O[C@@H](COc1cccc2ccccc12)CN1CCOCC1 | nt | 3%[14.2 µM] | nt | nt
O=C(Nc1ccccn1)c1ccc([N+](=O)[O-])cc1Cl | -11% | 10% | 27% | -9%
Cc1cc([N+](=O)[O-])cnc1NC(C)c1ccccc1 (stereo not given) | 8.9µM* | -16% | -15% | -8%
COCCn1c(CNC(=O)c2ccccc2C)nc2cccnc21 | -6% | nt | nt | -5%
Cc1nc2ccc(NC(=O)Cc3ccsc3)cc2s1 | -4% | 4% | 11µM* | -11%
O=C(/C=C/c1cccc2ccccc12)N1CCOCC1 | -2% | 8% | 10µM* | 0%
N/C(=N\OC(=O)c1csnn1)c1ccc(C(F)(F)F)cc1 | -11% | 0% | 11µM* | -1%
C[C@H]1Cc2c(-c3ccccc3)nc3c(c2CO1)CN(C(=O)c1cccnc1)CC3 | nt | 3%[14.2 µM] | nt | nt
CC(=O)c1ccc(NC(=O)CSc2nccn2C)cc1 | -6% | 8% | 11µM* | -1%
COc1ccc(CC(=O)Nc2ccc(C(N)=O)cc2)cc1 | -1% | -7% | -5% | -16%
CCc1ccc(CN2CCCC(C(=O)Nc3ccccc3-c3ccc(OC)cc3)C2)o1 (stereo not given) | -5% | nt | -33% | 32µM*
CCCCNC(=O)Cn1nc(-c2ccc(C)cc2)ccc1=O | ? | nt | 17% | 6%
CCOC(=O)N/N=C(\C)c1cccs1 | -16% | 14% | ? | -2%
C[C@H]1Cc2c(-c3ccccc3)nc3c(c2CO1)CN(S(=O)(=O)c1ccc(C#N)cc1)CC3 | nt | -1%[14.2 µM] | nt | nt
CCc1nnc(NC(=O)CSc2ccc(-c3ccc(C)cc3)nn2)s1 | -10% | 3% | 11µM* | 5%
Nc1cc(C2CCCC2)nn1-c1ccccc1 | -18% | 11% | 10µM* | 0%
O=C(COc1ccc(Br)cc1Br)NC(=O)NC1CCCC1 | -1% | 12% | 11µM* | 1%
O=C(Nc1ccc2ccccc2n1)c1ccccc1Cl | 8% | nt | 85% | -5%
CC(C)C[C@@H](CSc1ccc(Br)cc1)N1CCN(C)CCC1=O | -3% | 6% | 10µM* | 11%
Cc1ccccc1/C=C/c1cc[n+](C)cc1 | -10% | 22µM* | -6% | -4%
COc1cccc(C(=O)O/N=C/c2ccc(Sc3ccc(C)cc3)nc2)c1 | -19% | 2% | 7.1µM* | 3%
CCC(=O)c1ccc(OCc2ccc(C#N)cc2)cc1 | 5% | 5% | 3.5µM* | 7%
COc1ccccc1-c1ccc(Nc2cccc(C(C)=O)c2)nn1 | -5% | 7% | 71% | 6%
CN(C)C(=S)Nc1nc2ccccc2s1 | -10% | 0% | 3.5µM* | 5%
Cc1ccc(S(=O)(=O)CC(=O)c2ccccc2)cc1 | -18% | 4% | 26% | -2%
Cc1cc(-c2ccco2)n(-c2ccccc2)n1 | -12% | 148% | -4% | 17%
CC(C)(C)c1cc(NCCCn2ccnc2)n2ncc(-c3ccc(Cl)cc3)c2n1 | 111% | 15% | -18% | 5%

Screening results from PubChem BioAssay.
